Test results reported in the supplement of paper PMC6089552.
Out of some 3,200 compounds screened, about 300 (9.4%) showed activity. Shown is part of a subset that was picked to be rich in actives.

System: A673/TR/shEF
Test: cell viability (LOESS-normalised, relative to median of negative controls) (log2 ratio); higher = more viable cells (less compound effect), active = hit call of the paper (over 3 MAD below the median)
Settings: treatment time: 72 h
Summary of the method: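 For three days, A673/TR/shEF Ewing sarcoma cells in 384-well plates (1,500 per well) were treated with library compounds at two or more concentrations or with DMSO controls, after doxycycline had been added or withheld 24 h beforehand to induce EWS-FLI1 shRNA knockdown. Viability was read by CellTiter-Glo luminescence on an Envision reader. The data were LOESS-corrected per plate, divided by the median of negative controls and log2-transformed.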

[1] = 0.25 µM, library screen: screen1, EWS-FLI1 expression: high (no doxycycline)
[2] = 0.25 µM, library screen: screen1, EWS-FLI1 expression: low (doxycycline-induced shRNA knockdown)
[3] = 2.5 µM, library screen: screen1, EWS-FLI1 expression: high (no doxycycline)
[4] = 2.5 µM, library screen: screen1, EWS-FLI1 expression: low (doxycycline-induced shRNA knockdown)
[5] = 0.025 µM, library screen: screen2, EWS-FLI1 expression: high (no doxycycline)
[6] = 0.025 µM, library screen: screen2, EWS-FLI1 expression: low (doxycycline-induced shRNA knockdown)
[7] = 0.25 µM, library screen: screen2, EWS-FLI1 expression: high (no doxycycline)
[8] = 0.25 µM, library screen: screen2, EWS-FLI1 expression: low (doxycycline-induced shRNA knockdown)
[9] = 2.5 µM, library screen: screen2, EWS-FLI1 expression: high (no doxycycline)
[10] = 2.5 µM, library screen: screen2, EWS-FLI1 expression: low (doxycycline-induced shRNA knockdown)
[11] = 25 µM, library screen: screen2, EWS-FLI1 expression: high (no doxycycline)
[12] = 25 µM, library screen: screen2, EWS-FLI1 expression: low (doxycycline-induced shRNA knockdown)
[13] = 0.103 µM, library screen: screen3, EWS-FLI1 expression: high (no doxycycline)
[14] = 0.103 µM, library screen: screen3, EWS-FLI1 expression: low (doxycycline-induced shRNA knockdown)
[15] = 0.308 µM, library screen: screen3, EWS-FLI1 expression: high (no doxycycline)
[16] = 0.308 µM, library screen: screen3, EWS-FLI1 expression: low (doxycycline-induced shRNA knockdown)
[17] = 0.926 µM, library screen: screen3, EWS-FLI1 expression: high (no doxycycline)
[18] = 0.926 µM, library screen: screen3, EWS-FLI1 expression: low (doxycycline-induced shRNA knockdown)
[19] = 2.8 µM, library screen: screen3, EWS-FLI1 expression: high (no doxycycline)
[20] = 2.8 µM, library screen: screen3, EWS-FLI1 expression: low (doxycycline-induced shRNA knockdown)
[21] = 8.3 µM, library screen: screen3, EWS-FLI1 expression: high (no doxycycline)
[22] = 8.3 µM, library screen: screen3, EWS-FLI1 expression: low (doxycycline-induced shRNA knockdown)
[23] = 25 µM, library screen: screen3, EWS-FLI1 expression: high (no doxycycline)
[24] = 25 µM, library screen: screen3, EWS-FLI1 expression: low (doxycycline-induced shRNA knockdown)

Measured: cell viability (log2)

CC1(C)C(=O)C=C[C@]2(C)C3CC[C@@]4(C)[C@H](c5ccoc5)C[C@H]5O[C@]54C3[C@H](O)CC12 (some centres undefined)
inactive: [1] 0.0404 | [2] 0.00309 | [3] 0.102 | [4] 0.0462

C[C@H]1C(=O)O[C@@H]2CCN3CC=C(COC(=O)[C@](C)(O)[C@]1(C)O)[C@H]23
inactive: [5] 0.0665 | [6] 0.0541 | [1] 0.00981 | [2] 0.0549 | [7] 0.122 | [8] 0.0363 | [3] 0.0901 | [4] 0.111 | [9] 0.0833 | [10] 0.0416 | [11] 0.0406 | [12] 0.0625

Cc1c(O)c(O)cc2c1CC=C1[C@@]2(C)CC[C@@]2(C)[C@@H]3C[C@](C)(C(=O)O)CC[C@]3(C)CC[C@]12C
inactive: [1] 0.102 | [2] 0.0187 | [3] 0.0348 | [4] 0.22

COC(=O)[C@]1(C)CC[C@]2(C)CC[C@]3(C)C4=CC=C5C(=CC(=O)C(O)=C5C)[C@]4(C)CC[C@@]3(C)[C@@H]2C1
inactive: [1] -0.0347 | [2] 0.133
active: [3] -2.91 | [4] -3.05

CC1=C(O)C(=O)C=C2C1=CC=C1[C@@]2(C)CC[C@@]2(C)[C@@H]3C[C@](C)(C(=O)O)CC[C@]3(C)CC[C@]12C
active: [3] -1.03 | [9] -4.23 | [10] -0.301 | [11] -4.23 | [12] -3.9
inactive: [5] 0.14 | [6] 0.0632 | [1] 0.0936 | [2] 0.0786 | [7] 0.154 | [8] 0.0872 | [4] 0.0632

COC(=O)[C@]1(C)CC[C@]2(C)CC[C@]3(C)C4=CCc5c(cc(O)c(O)c5C)[C@]4(C)CC[C@@]3(C)[C@@H]2C1
inactive: [1] 0.0264 | [2] 0.158
active: [3] -1.44 | [4] -0.357

NCC(CC(=O)O)c1ccc(Cl)cc1 (centres undefined)
inactive: [1] 0.0966 | [2] 0.12 | [7] 0.221 | [8] 0.138 | [3] 0.123 | [4] 0.15 | [9] 0.124 | [10] 0.0836

CCC(N)C(O)c1ccc(O)c(O)c1 (centres undefined)
inactive: [1] 0.161 | [2] 0.0223 | [3] 0.0883 | [4] 0.0282

C[C@]12CC[C@H](O)CC1=CC[C@@H]1[C@@H]2CC[C@]2(C)C(=O)CC[C@@H]12
inactive: [13] -0.0409 | [14] 0.0562 | [1] 0.164 | [2] 0.131 | [7] 0.133 | [8] 0.0866 | [15] 0.0564 | [16] 0.076 | [17] -0.013 | [18] 0.0349 | [3] 0.137 | [4] 0.104 | [9] 0.173 | [10] 0.152 | [19] 0.0481 | [20] 0.0405 | [21] 0.0125 | [22] 0.0569 | [23] -0.0287 | [24] -0.0258

CCC(C)C(=O)O[C@@H]1C[C@@]2(C)[C@H](c3ccoc3)OC(=O)CC23OC2(C)OC14C1(C)[C@@H](CC(=O)OC)C5(C)CC1(O)C(O)([C@@H](OC(C)=O)C43O2)[C@H]5OC(=O)C1(C)OC1C (some centres undefined)
inactive: [1] 0.0892 | [2] 0.0664 | [3] 0.0941 | [4] 0.178

O=C(O)COc1cc(Cl)c(Cl)cc1Cl
inactive: [1] 0.0712 | [2] 0.0603 | [3] 0.0828 | [4] 0.0118

c1ccc2c3c([nH]c2c1)CNCC3
inactive: [1] 0.101 | [2] 0.0693 | [3] 0.2 | [4] 0.0982

FC(F)(F)c1cccc(N2CCNCC2)c1
inactive: [1] 0.112 | [2] 0.0689 | [3] 0.176 | [4] 0.0985

CN1C2CCC1CC(OC(c1ccccc1)c1ccc(Cl)cc1)C2 (centres undefined)
inactive: [7] 0.142 | [8] 0.124 | [9] 0.232 | [10] 0.111

CC(C)CC(NC(=O)C(Cc1ccccc1)NC(=O)CNC(=O)CNC(=O)C(N)Cc1ccc(O)cc1)C(=O)O (centres undefined)
inactive: [1] 0.0697 | [2] 0.0904 | [3] 0.0902 | [4] 0.179

Cc1nccc2c1[nH]c1ccccc12
inactive: [1] 0.0742 | [2] 0.0176 | [7] 0.227 | [8] 0.0311 | [3] 0.126 | [4] 0.136 | [9] 0.107 | [10] 0.0839

Cc1c2ccncc2c(C)c2c1[nH]c1ccccc12
active: [9] -0.136
inactive: [7] 0.0843 | [8] 0.00884 | [10] -0.00745

c1ccc2c(c1)[nH]c1cnccc12
inactive: [1] 0.0149 | [2] -0.0111 | [3] 0.101 | [4] 0.0791

Cc1ccccc1O
inactive: [1] 0.162 | [2] 0.0964 | [3] 0.189 | [4] 0.175

COC(C)(C)CCCC(C)C/C=C/C(C)=C/C(=O)OC(C)C (centres undefined)
inactive: [1] -0.00169 | [2] 0.0238 | [3] 0.116 | [4] 0.0204

COc1ccccc1N1CCNCC1
inactive: [1] 0.0547 | [2] 0.0205 | [7] 0.228 | [8] 0.0463 | [3] 0.105 | [4] 0.112 | [9] 0.201 | [10] 0.0929

c1ccc2c(N3CCNCC3)cccc2c1
active: [9] -0.803 | [10] -0.746
inactive: [7] 0.144 | [8] -0.113

c1ccc2nc(N3CCNCC3)ccc2c1
inactive: [1] 0.0719 | [2] 0.0592 | [7] 0.196 | [8] 0.0365 | [3] 0.0383 | [4] 0.12 | [9] 0.14 | [10] 0.00635

C[C@]12Cc3cn4c(nc3C=C1CCC1C2CC[C@@]2(C)[C@H]1CC[C@@]2(O)C#N)nc1ccccc14 (some centres undefined)
inactive: [7] 0.119 | [8] 0.112 | [9] 0.295 | [10] 0.0843

Cc1[nH]c2ccccc2c1CN(C)C
inactive: [1] 0.0738 | [2] 0.0842 | [3] 0.116 | [4] 0.138

NC(C(=O)O)c1cc(=O)[nH]o1 (centres undefined)
inactive: [7] 0.0457 | [8] -0.00138 | [9] 0.0296 | [10] 0.048

C=C1C([C@]2(C)C(CC(=O)OC)[C@@](C)(COC(C)=O)OC(=O)C[C@@H]2OC(C)=O)[C@@H](OC=O)[C@H](OC(=O)C(OC(C)=O)C(C)CC)[C@@]2(C)[C@H](c3ccoc3)CC(=O)C12O (some centres undefined)
inactive: [1] 0.0373 | [2] -0.0517 | [3] 0.0516 | [4] -0.0237

C/C(O)=C(\C#N)C(=O)Nc1cc(Br)ccc1Br
active: [3] -0.396 | 25 µM, library screen: screen1, EWS-FLI1 expression: high (no doxycycline) -0.451
inactive: 0.025 µM, library screen: screen1, EWS-FLI1 expression: high (no doxycycline) 0.198 | 0.025 µM, library screen: screen1, EWS-FLI1 expression: low (doxycycline-induced shRNA knockdown) -0.0693 | [1] 0.124 | [2] -0.0251 | [7] 0.133 | [8] 0.0965 | [4] -0.0427 | [9] 0.0403 | [10] 0.0594 | 25 µM, library screen: screen1, EWS-FLI1 expression: low (doxycycline-induced shRNA knockdown) -0.00927

COc1cc2ccc(=O)oc2c2ccoc12
inactive: [1] 0.222 | [2] 0.132 | [3] 0.248 | [4] 0.164

CCN(CC)C(=O)NC1C=C2c3cccc4[nH]cc(c34)CC2N(C)C1 (centres undefined)
inactive: [7] 0.194 | [8] 0.105 | [9] 0.116 | [10] 0.101

O=[N+]([O-])c1ccc(O[C@@H]2O[C@H](CO)[C@@H](O)[C@H](O)[C@H]2F)c([N+](=O)[O-])c1
inactive: [7] 0.132 | [8] 0.00815 | [9] 0.0628 | [10] 0.111

COc1c2c(cc3c1OCO3)[C@]13C=C[C@H](OC)C[C@H]1N(C2)CC3O (some centres undefined)
inactive: [1] 0.0348 | [2] 0.0745 | [3] 0.0133 | [4] 0.0521

COP(=S)(OC)SCn1nnc2ccccc2c1=O
active: [21] -0.267 | [23] -0.422
inactive: [13] -0.0814 | [14] 0.0283 | [1] -0.0615 | [2] 0.0291 | [15] -0.0468 | [16] 0.0348 | [17] -0.0952 | [18] 0.162 | [3] 0.00869 | [4] 0.101 | [19] -0.136 | [20] 0.125 | [22] 0.196 | [24] 0.00265

CNC(=O)CSP(=S)(OC)OC
inactive: [1] 0.102 | [2] 0.0684 | [3] 0.15 | [4] 0.0982

CCCN1CCc2cccc3c2[C@H]1Cc1ccc(O)c(O)c1-3
inactive: [7] 0.161 | [8] 0.0862 | [9] 0.178 | [10] 0.107

CC(C)=CCOc1c2occc2cc2ccc(=O)oc12
inactive: [1] 0.059 | [2] 0.0156 | [3] 0.0916 | [4] -0.0403

Clc1ccc(C(c2ccc(Cl)cc2)C(Cl)(Cl)Cl)cc1
inactive: [1] 0.0479 | [2] 0.0234 | [3] 0.0726 | [4] 0.147

CN(C)C(=S)SSC(=S)N(C)C
active: [1] -2.91 | [2] -2.1 | [3] -2.99 | [4] -2.02

C[C@]12CC[C@@H](O)C[C@@H]1CC[C@@H]1[C@@H]2CC[C@]2(C)[C@@H](O)CC[C@@H]12
inactive: [7] 0.0177 | [8] 0.137 | [9] 0.141 | [10] 0.0662
